Experimental data taken from PubChem BioAssay (NCATS).
Inconclusive results are not listed. A call without a number means that no potency is given here. Unmarked numbers belong to inactive results. Activity calls are given as the source filed them. Unless noted, the call rests on the fitted dose curve; in most records, active means well fitted curve in the direction sought with a large enough effect; inconclusive means small, poorly fitted or top-dose-only effect, or another doubt; inactive means no such curve, though single readings can be large; an effect the other way counts as inactive or inconclusive.

Key:
[1] = qHTS for Inhibitors of Plasmodium falciparum (CP250) proliferation (AID 504320); further: potency means the concentration at half of the fitted maximal effect
Outline: (§1)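 Parasite growth measured as SYBR Green DNA fluorescence (ex 485, em 535 nm) after overnight lysis following 72 h culture at 37 °C, 0.3% parasitemia, 2.5% hematocrit. Values normalized against DMSO and 0.29 uM artemisinin controls, with plate-stack correction.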

[2] = molecular target: Atrial natriuretic peptide receptor 1 (Homo sapiens) (UniProt P16066); assay: Natriuretic polypeptide receptor (hNpr1) antagonism - Pilot CMLD screen (AID 1347052; calls by dose curve;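 further: cGMP level read as GloSensor luciferase luminescence after agonist stimulation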; further: potency means the concentration at half of the fitted maximal effect;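 on activity change, negative = inhibition: HEK293 cells with hNpr1 stimulated by hNppA peptide at 0.1 nM; series mostly up to about 9.2 µM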)
[3] = qHTS for Inhibitors of Plasmodium falciparum (HB3) proliferation (AID 504318); further: nearly all actives have a fitted effect of over 60% in size; further: potency means the concentration at half of the fitted maximal effect
Outline: as §1

[4] = molecular target: Cytochrome P450 2C9 (Homo sapiens) (UniProt P11712); assay: qHTS Assay for Inhibitors and Substrates of Cytochrome P450 2C9 (AID 883); further: nearly all actives have a fitted effect of over 60% in size
Outline: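 Human CYP2C9 (10nM) with Luciferin-H at 100uM (its KM) in 25mM KPO4; compound preincubated 10 min at 37C, then NADPH regeneration for 60 min at 37C. Luciferin read by luminescence after detection reagent; normalized to 57uM sulphaphenazole as full inhibition.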

[5] = molecular target: Cytochrome P450 3A4 (Homo sapiens) (UniProt P08684); assay: qHTS Assay for Inhibitors and Substrates of Cytochrome P450 3A4 (AID 884); further: series mostly up to about 57 µM; nearly all actives have a fitted effect of over 50% in size
Outline: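 Luminescent readout of luciferin produced by CYP3A4 (20 nM) dealkylation of Luciferin-PPXE, 25 uM (its KM). NADPH-driven reaction ran 60 min at RT after 10 min compound preincubation; data scaled to 57 uM ketoconazole as 100% inhibition.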

[6] = molecular target: Cytochrome P450 2D6 (Homo sapiens) (UniProt P10635); assay: qHTS Assay for Inhibitors and Substrates of Cytochrome P450 2D6 (AID 891);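 further: luciferin methyl ether substrate demethylated by CYP2D6 with NADPH regeneration; nearly all actives have a fitted effect of over 60% in size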
Outline: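 Luminescent read-out of luciferin formed by 5 nM human CYP2D6 demethylating 30 uM Luciferin-ME EGE (Km level) over 60 min at room temperature after NADPH regeneration addition. Data normalized to full inhibition by 1.43 uM quinidine.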

[7] = molecular target: Cytochrome P450 2C19 (Homo sapiens) (UniProt P33261); assay: qHTS Assay for Inhibitors and Substrates of Cytochrome P450 2C19 (AID 899); further: nearly all actives have a fitted effect of over 60% in size
Outline: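 5 nM human CYP2C19 with 10uM Luciferin-H EGE (at KM) in 50mM KPO4, compound preincubated 10 min at 37C, then NADPH regeneration for 60 min at 37C. Luciferin read by luminescence after detection reagent; normalized to 57uM ketoconazole as full inhibition.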

[8] = molecular target: N-terminal Xaa-Pro-Lys N-methyltransferase 1 (Homo sapiens) (UniProt Q9BV86); assay: qHTS Assay for Inhibitors of N-terminal methyltransferase 1 (NTMT1): LOPAC validation of the NTMT1 SAHH-coupled ThioGlo3 Assay (AID 1347143);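 further: SAH from peptide methylation measured as thiol fluorescence via SAHH coupling and ThioGlo3; potency means the concentration at half of the fitted maximal effect; nearly all actives have a fitted effect of over 70% in size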
Outline: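 Steps: dispense 125nM NTMT1; pin-transfer test compounds at several concentrations, with 1uM RCC1-6 peptide as control; incubate 1 min; start with reagent holding 100uM SAM, 10uM SAHH, 15uM ThioGlo3; read at 0 and 30 min.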

Atrial natriuretic peptide receptor 1 (Homo sapiens), sequence (P16066 whole entry, looked up): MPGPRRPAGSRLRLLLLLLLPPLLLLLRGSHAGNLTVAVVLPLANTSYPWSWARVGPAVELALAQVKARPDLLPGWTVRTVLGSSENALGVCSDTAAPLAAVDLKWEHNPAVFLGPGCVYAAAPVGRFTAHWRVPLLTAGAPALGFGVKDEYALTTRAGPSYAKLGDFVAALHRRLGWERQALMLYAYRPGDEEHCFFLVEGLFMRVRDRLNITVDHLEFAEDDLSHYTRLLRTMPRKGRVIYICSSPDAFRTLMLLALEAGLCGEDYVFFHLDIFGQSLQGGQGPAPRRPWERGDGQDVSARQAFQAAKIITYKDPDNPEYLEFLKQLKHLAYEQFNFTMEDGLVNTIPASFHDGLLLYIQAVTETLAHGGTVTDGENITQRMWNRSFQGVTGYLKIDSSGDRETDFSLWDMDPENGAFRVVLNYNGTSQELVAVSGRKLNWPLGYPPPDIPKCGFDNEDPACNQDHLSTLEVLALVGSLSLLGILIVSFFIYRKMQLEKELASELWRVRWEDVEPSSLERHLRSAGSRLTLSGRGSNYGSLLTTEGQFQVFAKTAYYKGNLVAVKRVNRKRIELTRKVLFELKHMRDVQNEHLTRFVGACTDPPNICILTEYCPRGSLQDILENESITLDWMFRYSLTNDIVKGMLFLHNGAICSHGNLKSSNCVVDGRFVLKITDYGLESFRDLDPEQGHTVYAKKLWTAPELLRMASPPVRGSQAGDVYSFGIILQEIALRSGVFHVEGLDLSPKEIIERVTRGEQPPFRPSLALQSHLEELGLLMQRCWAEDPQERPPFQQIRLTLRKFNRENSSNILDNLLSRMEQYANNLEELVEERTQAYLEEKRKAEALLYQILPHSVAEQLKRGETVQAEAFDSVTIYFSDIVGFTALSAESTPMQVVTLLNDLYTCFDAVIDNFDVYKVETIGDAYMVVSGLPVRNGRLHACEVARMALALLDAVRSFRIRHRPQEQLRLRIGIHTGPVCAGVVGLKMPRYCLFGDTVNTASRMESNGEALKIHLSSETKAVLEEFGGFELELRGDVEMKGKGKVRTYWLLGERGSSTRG
Cytochrome P450 2C19 (Homo sapiens), sequence (P33261 whole entry, looked up): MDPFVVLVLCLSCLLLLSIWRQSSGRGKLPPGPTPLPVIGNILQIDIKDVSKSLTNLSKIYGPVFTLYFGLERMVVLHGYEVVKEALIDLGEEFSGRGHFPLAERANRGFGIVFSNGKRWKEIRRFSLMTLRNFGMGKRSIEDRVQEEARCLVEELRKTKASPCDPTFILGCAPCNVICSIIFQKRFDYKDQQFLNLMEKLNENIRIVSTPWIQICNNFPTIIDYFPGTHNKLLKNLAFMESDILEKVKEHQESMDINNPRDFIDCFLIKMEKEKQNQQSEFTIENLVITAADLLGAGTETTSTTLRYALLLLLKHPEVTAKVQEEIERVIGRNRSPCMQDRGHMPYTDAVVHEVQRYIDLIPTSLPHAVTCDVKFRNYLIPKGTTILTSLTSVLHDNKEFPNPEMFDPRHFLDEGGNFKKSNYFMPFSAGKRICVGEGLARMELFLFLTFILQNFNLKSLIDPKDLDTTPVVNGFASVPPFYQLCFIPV
Cytochrome P450 3A4 (Homo sapiens), sequence (P08684 whole entry, looked up): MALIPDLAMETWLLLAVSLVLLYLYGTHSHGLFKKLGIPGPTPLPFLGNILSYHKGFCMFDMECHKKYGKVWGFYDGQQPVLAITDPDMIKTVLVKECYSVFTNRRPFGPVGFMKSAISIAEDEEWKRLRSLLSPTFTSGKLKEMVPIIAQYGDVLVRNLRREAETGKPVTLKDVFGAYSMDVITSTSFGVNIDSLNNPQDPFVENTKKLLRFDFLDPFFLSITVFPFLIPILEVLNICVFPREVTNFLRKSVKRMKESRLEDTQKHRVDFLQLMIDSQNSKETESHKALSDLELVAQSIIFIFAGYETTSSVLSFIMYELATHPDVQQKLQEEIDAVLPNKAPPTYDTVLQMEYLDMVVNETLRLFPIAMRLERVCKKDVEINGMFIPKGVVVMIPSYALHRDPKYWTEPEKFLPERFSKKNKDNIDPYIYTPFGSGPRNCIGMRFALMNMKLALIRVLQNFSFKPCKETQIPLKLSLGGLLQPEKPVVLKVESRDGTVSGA
N-terminal Xaa-Pro-Lys N-methyltransferase 1 (Homo sapiens), sequence (Q9BV86 whole entry, looked up): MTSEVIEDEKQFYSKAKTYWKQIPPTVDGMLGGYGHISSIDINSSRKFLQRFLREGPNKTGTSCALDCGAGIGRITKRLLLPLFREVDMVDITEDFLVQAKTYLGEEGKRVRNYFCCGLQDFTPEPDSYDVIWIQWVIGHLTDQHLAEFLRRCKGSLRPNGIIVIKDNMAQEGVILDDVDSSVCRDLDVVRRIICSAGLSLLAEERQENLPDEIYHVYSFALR
Cytochrome P450 2C9 (Homo sapiens), sequence (P11712 whole entry, looked up): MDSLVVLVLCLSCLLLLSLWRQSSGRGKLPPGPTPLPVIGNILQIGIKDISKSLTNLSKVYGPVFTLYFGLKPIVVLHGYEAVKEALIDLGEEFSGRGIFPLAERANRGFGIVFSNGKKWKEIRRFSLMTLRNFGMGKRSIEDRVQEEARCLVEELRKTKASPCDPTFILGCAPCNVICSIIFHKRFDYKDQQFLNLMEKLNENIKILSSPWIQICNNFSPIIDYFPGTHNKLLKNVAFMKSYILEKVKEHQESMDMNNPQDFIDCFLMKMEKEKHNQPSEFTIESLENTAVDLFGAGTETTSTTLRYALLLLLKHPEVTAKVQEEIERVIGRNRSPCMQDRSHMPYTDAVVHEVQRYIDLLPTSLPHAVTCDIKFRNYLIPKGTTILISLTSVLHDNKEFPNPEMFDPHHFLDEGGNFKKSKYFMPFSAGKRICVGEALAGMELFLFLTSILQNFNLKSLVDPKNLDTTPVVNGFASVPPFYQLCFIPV
Cytochrome P450 2D6 (Homo sapiens), sequence (P10635 whole entry, looked up): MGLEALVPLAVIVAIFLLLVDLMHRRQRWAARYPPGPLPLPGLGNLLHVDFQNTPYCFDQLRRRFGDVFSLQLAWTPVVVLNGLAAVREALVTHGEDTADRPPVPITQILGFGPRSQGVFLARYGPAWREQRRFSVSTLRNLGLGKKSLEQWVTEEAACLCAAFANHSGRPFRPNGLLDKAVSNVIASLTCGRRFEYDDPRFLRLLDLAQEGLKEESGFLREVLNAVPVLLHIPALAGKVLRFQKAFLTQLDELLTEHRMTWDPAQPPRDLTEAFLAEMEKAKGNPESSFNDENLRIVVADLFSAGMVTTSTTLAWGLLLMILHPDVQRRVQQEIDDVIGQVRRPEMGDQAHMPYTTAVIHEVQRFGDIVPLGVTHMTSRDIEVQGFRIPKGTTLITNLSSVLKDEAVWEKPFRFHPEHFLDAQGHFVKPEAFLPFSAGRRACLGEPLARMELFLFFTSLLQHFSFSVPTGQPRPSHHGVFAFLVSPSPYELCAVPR

C=CCOCCC=C1c2ccccc2[C@@H](OC)[C@@H]1C
Potency [1]: inactive
Potency [2]: inactive

CC(C)(C)c1ccc(O[C@@H]2[C@H](O)CO[C@@H]2C=CC#Cc2ccccc2)cc1
Potency [1]: inactive
Potency [2]: inactive

C[C@@H]1C=CCC(=O)N[C@@H](c2ccc3ccccc3c2)[C@H](C)C=CCC(=O)N[C@@H]1c1ccc2ccccc2c1
Potency [1]: inactive
Potency [2]: inactive

N#Cc1ccc2c(c1)C[C@]1(c3ccsc3)Oc3c(c(=O)oc4ccc(F)cc34)[C@@H]2O1
Potency [1]: inactive
Potency [2]: inactive

COC(=O)CC=C[C@@H](C)[C@H](NC(=O)OCC(Cl)(Cl)Cl)c1ccc(-c2ccccc2)cc1
Potency [1]: inactive
Potency [2]: inactive

COc1ccc2c(c1)O[C@@H](c1ccc3c(c1)OCO3)[C@H](OC(=O)Nc1cc(OC)c(OC)c(OC)c1)C2=O
Potency [1]: inactive
Potency [2]: inactive

C=CC[C@@]1(c2ccccc2)Oc2ccccc2-c2nc3ccccc3nc21
Potency [1]: inactive
Potency [2]: inactive

C=CC[C@H]1C(=O)N2[C@@H](C[C@@H](C)[C@@H]2c2ccccc2)[C@@H](CC=C)C(=O)N2[C@H]1C[C@@H](C)[C@@H]2c1ccccc1
Potency [1]: inactive
Potency [2]: inactive

COCCN1C(=O)C2=C(C1=O)C1N(C)c3ccccc3[C@@]13C[C@@H](CO)N(C(=O)c1ccc(Br)cc1)C3=N2 (some centres undefined)
Potency [1]: inactive
Potency [2]: inactive

CCN1C(=NCc2cccc(C(F)(F)F)c2)NC(c2cccc(C(F)(F)F)c2)C(C(=O)OC)=C1C (centres undefined)
Potency [3]: inactive
Potency [1]: 757 nM (active)
Potency [2]: inactive

Cc1cc2c(c(=O)n1Cc1ccccc1)[C@H]1O[C@](c3ccsc3)(Cc3ccccc31)O2
Potency [1]: inactive
Potency [2]: inactive

CC1(C)O[C@@H](C(O)(c2ccccc2)c2ccccc2)[C@H](C(O)(c2ccccc2)c2ccccc2)O1
Potency [1]: inactive
Potency [2]: inactive

COC(=O)C1=C(C)N(Cc2ccccc2)C(=NCCc2c[nH]c3ccccc23)NC1c1cccc(F)c1 (centres undefined)
Potency [3]: inactive
Potency [1]: inactive
Potency [2]: inactive

COC(=O)C1=C(C)N(Cc2ccccc2)C(=NCCc2ccccn2)NC1c1cccc(F)c1 (centres undefined)
Potency [1]: inactive
Potency [2]: inactive

COC(=O)c1ccc(CN2C(=O)[C@@]3(CC(C)=C[C@@H](COc4ccccc4)O3)c3ccccc32)cc1
Potency [1]: inactive
Potency [2]: inactive

COC(=O)C1=C(C(=O)OC)[C@@H]2N(C)c3ccccc3[C@@]23CCC(=O)N(Cc2ccc4c(c2)OCO4)C3=N1
Potency [1]: inactive
Potency [2]: inactive

COC1=C[C@H](C(=O)N[C@H]2CCCC[C@H]2NC(C)=O)[C@@]2(C)Cc3ccccc3[C@@H]2CC1=O
Potency [1]: inactive
Potency [2]: inactive

C=CCN1c2ccccc2[C@]23CCC(=O)N(Cc4cc(OC)c(OC)c(OC)c4)C2=NC(C(=O)OC)=C(C(=O)OC)[C@H]13
Potency [1]: inactive
Potency [2]: inactive

COC(=O)C1=C(C)N(Cc2ccccc2)C(=NCC(C)C)NC1c1ccc(Br)cc1 (centres undefined)
Potency [1]: inactive
Potency [2]: inactive

COc1ccc([C@]23Cc4ccccc4[C@H](O2)C2=C(CC(C)(C)CC2=O)O3)cc1
Potency [1]: inactive
Potency [2]: inactive

C[C@@H]1C=CCC(=O)N[C@@H](c2cccc(Br)c2)[C@H](C)C=CCC(=O)N[C@@H]1c1cccc(Br)c1
Potency [1]: inactive
Potency [2]: inactive

Fc1ccccc1-c1nc(-c2ccccc2)oc1NCc1ccccc1
Potency [1]: inactive
Potency [2]: inactive

O=C1Nc2ccccc2[C@@]12O[C@H](COc1ccccc1)CC1=C2CCC1
Potency [1]: inactive
Potency [2]: inactive

CC(C)(C)OC(=O)C1=NOC2(C=CC(=O)C=C2)C1
activity change, negative = inhibition [4]: -5.68% [at 11.4 µM]
activity change, negative = inhibition [5]: -24.2% [at 11.4 µM]
activity change, negative = inhibition [6]: -10.1% [at 11.4 µM]
activity, negative = inhibition [7]: 0.0773% [at 11.4 µM]
Potency [3]: inactive
Potency [1]: inactive
Potency [2]: 376 nM (active)

N#Cc1ccc2c(c1)C[C@]1(CCCCN3C(=O)c4ccccc4C3=O)OC3=C(C(=O)OC4(CCCCC4)C3)[C@H]2O1
Potency [1]: inactive
Potency [2]: inactive

COc1cccc([C@@H]2Oc3ccc(OC)cc3C(=O)[C@@H]2O)c1
Potency [1]: inactive
Potency [2]: inactive

C[C@@H]1CC[C@H]2C(=O)O[C@@H](COc3ccc(C(C)(C)C)cc3)CN2[C@@H]1c1ccc(Br)cc1
Potency [3]: 1.69 µM (active)
Potency [1]: 1510 nM (active)
Potency [2]: inactive

CC=CC1=Cc2ccccc2C(C(C(=O)OC)C(=O)OC)N1C(=O)OC (centres undefined)
Potency [1]: inactive
Potency [2]: inactive

CSc1nc(N)c2ncn([C@@H]3O[C@H](COP(=O)(O)OP(=O)(O)OP(=O)(O)O)C(O)[C@H]3O)c2n1 (some centres undefined)
Potency [8]: 50.1 µM (active)

CC(CCN1CCc2nc(-c3ccccc3)c(-c3ccccc3)cc2C1)=NO[C@H](C)CN1CCCCc2nc(C)c(C)cc21
Potency [1]: inactive
Potency [2]: inactive

COc1ccc([C@]23Cc4ccccc4[C@H](O2)C2=C(CCCC2=O)O3)cc1
Potency [1]: inactive
Potency [2]: inactive

CCOC(=O)CN1C(=O)[C@]2(O[C@H](COc3ccccc3)CC3=C2CCC3)c2ccccc21
Potency [1]: inactive
Potency [2]: inactive

COc1cccc([C@H]2NC(=O)CC=C[C@H](C)[C@@H](c3cccc(OC)c3)NC(=O)CC=C[C@H]2C)c1
Potency [1]: inactive
Potency [2]: inactive

COc1ccc([C@]23Cc4ccccc4[C@H](O2)c2c(cc(C)n(Cc4ccccc4)c2=O)O3)cc1
Potency [1]: inactive
Potency [2]: inactive

O=C(N[C@H](c1ccccc1)C1CCCC=C1c1ccccc1)C(F)(F)F (some centres undefined)
Potency [1]: inactive
Potency [2]: inactive

CCCC[C@]12Cc3cc(C#N)ccc3[C@H](O1)c1c(cc(-c3ccccc3)oc1=O)O2
Potency [1]: inactive
Potency [2]: inactive
